Data from PubChem BioAssay (NCATS).
Inconclusive results are not listed. Calls of active or inactive are those of the source. Calls come from the whole dose curve; as a rule, active = well fitted curve in the direction sought with a large enough effect; inconclusive = small, poorly fitted or top-dose-only effect, or another doubt; inactive = no such curve, though single readings can be large; an effect the other way counts as inactive or inconclusive.

Key:
[1] = Cellular Toxicity (caspase-3) NIH 3T3 (AID 666);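 note: caspase signal read after 16 h compound exposure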
Method in brief: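 Caspase-Glo 3/7 luminescence reported caspase activation in 1000 NIH 3T3 cells/well after 16 h compound exposure at 37 C. DMSO set basal and 100 uM tamoxifen set 100% stimulation; concentration-response modeled with the Hill equation for AC50.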

[2] = Cellular Toxicity (caspase-3) Renal Proximal Tubule (AID 667);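 note: cells exposed to compound for 16 hours at 37 °C before detection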
Method in brief: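 Caspase 3/7 activation measured by luminescent aminoluciferin release in primary rat proximal tubule cells after 16 hr compound exposure at 37 °C. AC50 from Hill-fitted concentration-response, scaled between DMSO and 10 uM staurosporine.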

[3] = target: Cytochrome P450 3A4 (Homo sapiens) (UniProt P08684); experiment: qHTS Assay for Inhibitors and Substrates of Cytochrome P450 3A4 (AID 884); note: series mostly up to about 57 µM; nearly all actives have a fitted effect of over 50% in size
Chain of Cytochrome P450 3A4 (Homo sapiens) (P08684 whole entry, looked up): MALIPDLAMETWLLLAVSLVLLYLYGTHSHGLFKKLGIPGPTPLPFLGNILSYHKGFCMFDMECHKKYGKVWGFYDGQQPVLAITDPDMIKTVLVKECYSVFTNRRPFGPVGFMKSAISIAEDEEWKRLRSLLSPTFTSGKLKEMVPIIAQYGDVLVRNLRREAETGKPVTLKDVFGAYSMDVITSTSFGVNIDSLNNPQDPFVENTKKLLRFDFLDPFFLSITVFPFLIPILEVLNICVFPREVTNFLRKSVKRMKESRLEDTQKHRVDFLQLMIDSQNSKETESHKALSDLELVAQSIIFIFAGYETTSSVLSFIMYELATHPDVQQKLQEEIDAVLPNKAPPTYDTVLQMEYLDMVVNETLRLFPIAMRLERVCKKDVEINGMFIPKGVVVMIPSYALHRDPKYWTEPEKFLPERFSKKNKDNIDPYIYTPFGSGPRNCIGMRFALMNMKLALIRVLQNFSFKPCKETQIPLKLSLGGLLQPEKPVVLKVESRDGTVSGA
Method in brief: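 Luminescent readout of luciferin produced by CYP3A4 (20 nM) dealkylation of Luciferin-PPXE, 25 uM (its KM). NADPH-driven reaction ran 60 min at RT after 10 min compound preincubation; data scaled to 57 uM ketoconazole as 100% inhibition.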

[4] = MultiTox-Fluor Cytotoxicity Assay - LYMP1-001 - Dead Cells (AID 946)
Method in brief: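 Seed 2500 LYMP1-001 cells/well, incubate 5 hr at 37 C; add compound, 16 hr at 37 C; add MultiTox-Fluor reagent, 60 min RT; read dead-cell fluorescence Ex/Em=485/520. Normalize to DMSO and 15 uM tetraoctylammonium bromide.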

[5] = MultiTox-Fluor Cytotoxicity Assay - LYMP1-001 - Live Cells (AID 947)
[6] = Cell Viability - LYMP1-002 - Assay at 16 hr (AID 948)
Method in brief: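 ATP luminescence (CellTiter-Glo) was measured after 16 hr compound exposure at 37 C of 2500 lymphoblastoid LYMP1-002 cells per well. Concentration-response curves were fitted with the Hill equation to give AC50.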

[7] = MultiTox-Fluor Cytotoxicity Assay - LYMP1-002 - Live Cells (AID 955);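 note: cells exposed to compound for 16 hours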
Method in brief: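 After 16 h compound exposure at 37 C, live LYMP1-002 lymphoblastoid cells (2500/well) were quantified by cleavage of cell-permeant GF-AFC substrate, read at 405/510 nm after 60 min. Concentration-response fitted with Hill equation for AC50.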

[8] = MultiTox-Fluor Cytotoxicity Assay - LYMP1-002 - Dead Cells (AID 960); note: nearly all actives have a fitted effect of over 60% in size
Method in brief: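 Dead-cell fluorescence (Ex/Em 485/520) after 16 h compound exposure at 37 C of LYMP1-002 lymphoblastoid cells in complete medium; AC50 by Hill equation, with data scaled between DMSO and 15 uM tetraoctylammonium bromide.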

[9] = MultiTox-Fluor Cytotoxicity Assay - LYMP1-003 - Live Cells (AID 962);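 note: cells exposed to compound for 16 hours at 37 °C; cytotoxic hits lower the live-cell protease signal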
Method in brief: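 Live-cell protease activity (GF-AFC substrate, 405/510 nm, 60 min at room temperature) after 16 h, 37 C compound exposure of human lymphoblastoid LYMP1-003 cells; concentration-response fitted to the Hill equation for AC50.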

[10] = Cell Viability - LYMP1-003 - Assay at 24 hr (AID 963)
Method in brief: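 Concentration-response qHTS: ATP loss measured by CellTiter-Glo luminescence after 24 h compound exposure at 37 C. Cells were LYMP1-003 human lymphoblastoid, 2500 per well. AC50 derived via standard Hill equation modeling.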

[11] = Cell Viability - LYMP1-003 - Assay at 40 hr (AID 964); note: series mostly up to about 92 µM; nearly all actives have a fitted effect of over 60% in size
Method in brief: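 Viability is taken as cellular ATP, read by CellTiter-Glo luminescence after 40 h of compound exposure at 37 C. Cells: human lymphoblastoid line LYMP1-003 at 2500/well; AC50 values derived by Hill-equation fitting of concentration-response data.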

[12] = Cell Viability - LYMP2-003 (AID 965);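 note: cells exposed to compounds for 24 h before reading; nearly all actives have a fitted effect of over 50% in size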
Method in brief: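 CellTiter-Glo luminescence quantified ATP loss after 24 h compound treatment of LYMP2-003 lymphoblastoid cells at 37 C. Titration series were fitted with the standard Hill equation to give AC50.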

[13] = Cell Viability - LYMP2-004 (AID 966); note: nearly all actives have a fitted effect of over 65% in size
Method in brief: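 AC50 values come from Hill modelling of concentration-dependent loss of intracellular ATP, measured by CellTiter-Glo luminescence. Human LYMP2-004 lymphoblastoid cells (2500/well) were exposed to compound for 24 h at 37 C.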

[14] = Cell Viability - LYMP2-005 (AID 967); note: series mostly up to about 92 µM
Method in brief: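 LYMP2-005 human lymphoblastoid cells (2500/well) were treated with compounds for 24 h at 37 C. Intracellular ATP was then measured by CellTiter-Glo luminescence after 30 min at room temperature. AC50 values came from Hill-equation fits of qHTS concentration-response data.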

[15] = Cell Viability - LYMP2-009 (AID 968); note: series mostly up to about 92 µM; nearly all actives have a fitted effect of over 55% in size
[16] = Cell Viability - LYMP2-011 (AID 969); note: nearly all actives have a fitted effect of over 60% in size
Method in brief: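 Cytotoxicity qHTS with ATP content as read-out: lymphoblastoid cells (2500/well) exposed to compound for 24 h at 37 C, then luciferase luminescence measured. Concentration-response data fitted with the standard Hill equation to give AC50.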

[17] = Cell Viability - LYMP2-013 (AID 970); note: series mostly up to about 92 µM; nearly all actives have a fitted effect of over 55% in size
Method in brief: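 qHTS cytotoxicity: ATP-dependent luminescence (CellTiter-Glo, 30 min room temperature) read after 24 h compound exposure at 37 C of 2500 LYMP2-013 lymphoblastoid cells per well. Concentration-response fitted with Hill equation to give AC50.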

[18] = Cell Viability - LYMP2-015 (AID 971); note: nearly all actives have a fitted effect of over 55% in size
Method in brief: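 Cytotoxicity readout: decrease in intracellular ATP (CellTiter-Glo luminescence) in 2500 LYMP2-015 lymphoblastoid cells/well after 24 h compound exposure at 37 C. Concentration-response data fitted with the standard Hill equation to give AC50.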

[19] = Cell Viability - LYMP2-017 (AID 972); note: series mostly up to about 92 µM; nearly all actives have a fitted effect of over 55% in size
Method in brief: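 CellTiter-Glo luminescence (cellular ATP, 30 min RT) measured cytotoxicity after 24 hr compound treatment at 37 C. Cells were a human lymphoblastoid line, LYMP2-017, plated at 2500/well and incubated 5 hr first; concentration-response fitted with Hill equation for AC50.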

[20] = Cell Viability - LYMP2-021 (AID 974); note: nearly all actives have a fitted effect of over 55% in size
Method in brief: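 AC50 values come from Hill-equation fits to CellTiter-Glo luminescence (ATP content), read after 24 hour compound exposure at 37 C of 2500 LYMP2-021 lymphoblastoid cells/well; tetraoctylammonium bromide as positive control.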

[21] = Cell Viability - LYMP2-023 (AID 975)
Method in brief: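 Intracellular ATP, read by CellTiter-Glo luminescence, reports viability after 24 hr compound exposure at 37 C. 2500 lymphoblastoid cells/well (LYMP2-023) seeded 5 hr beforehand; Hill fits give AC50; positive control tetraoctylammonium bromide.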

[22] = Cell Viability - LYMP2-025 (AID 976); note: series mostly up to about 92 µM
Method in brief: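 Cytotoxicity read as loss of intracellular ATP (luciferase luminescence) after 24 h compound treatment at 37 C. Uses LYMP2-025 lymphoblastoid cells in 1536-well format; Hill-equation modelling gives AC50; tetraoctylammonium bromide as positive control.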

Measured: Potency

CCOc1cc(C=O)ccc1O
inactive: all assays above
